Laboratory results reported in PubChem BioAssay (NCATS).
Results filed as inconclusive are left out. Where a call stands in place of a potency, no number is given. Calls of active or inactive are those of the source. Calls come from the whole dose curve; as a rule, active = well fitted inhibition curve with a large enough effect; inconclusive = small, poorly fitted or top-dose-only effect; inactive = flat fitted curve, though single readings scatter.

Biological target: Calcium and integrin-binding protein 1 (Homo sapiens) (UniProt Q99828)
Experiment: Primary qHTS for Identification of Calcium Integrin Binding Protein 1 (CIB1) Competitor (AID 1508620);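 note: GST tagged CIB1 binding a fluorescein labelled alphaIIb integrin peptide tracer; top concentration of the series differs between compounds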
Conditions: CIB1-GST / FITC-alphaIIb peptide fluorescence polarization; series mostly up to 114 µM
Outline: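 CIB1-GST (1 uM final) and compound incubated 15 min at room temperature before adding FITC-alphaIIb peptide tracer (100 nM final). Competition for binding read by fluorescence polarization (ex 480, em 540) after another 15 min at room temperature.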

Sequence of Calcium and integrin-binding protein 1 (Homo sapiens) (Q99828 whole entry, looked up): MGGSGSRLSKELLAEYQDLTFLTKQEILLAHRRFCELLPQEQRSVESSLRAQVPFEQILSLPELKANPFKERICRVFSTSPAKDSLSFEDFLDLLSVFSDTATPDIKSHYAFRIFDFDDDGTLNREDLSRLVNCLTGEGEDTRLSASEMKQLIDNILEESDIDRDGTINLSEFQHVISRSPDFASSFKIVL

SMILES	Potency
Cn1cc(-c2ccc(S(=O)(=O)n3ccc(/C=C/C(=O)Nc4ccccc4N)c3)cc2)cn1	inactive
CCOC(=O)N1CCC(N2CCC[C@@H](NC(=O)c3ccccc3C)C2)CC1	inactive
CCn1c(=O)c(-c2ccc(Cl)cc2Cl)cc2cnc(Nc3ccc(N4CCNCC4)c(F)c3)nc21	inactive
COC(=O)N1CCC(n2ncc3c(N4CCOCC4)nc(-c4ccc(NC(=O)NC5CC5)cc4)nc32)CC1	inactive
